Measured values reported in ChEMBL document CHEMBL3988442, “University of Dundee, Small-Polar-MMV Screening Library” (2021).
In all, about 48,000 compounds went through this assay and about 13,000 (27%) showed an effect of 50% or more. Some of the results follow.

These compounds were tested on Wolbachia pipientis (assay: Anti-Wolbachia Cell-Based Screen). Conditions: 5 µM.
Assay type: functional
Design: scale not given: in the data most compounds retested in dose-response had high values

SMILES | Percent Effect [%]
O=C(Nc1ccc(OCc2cccc(F)c2)c(F)c1)C1COCCO1 (stereo not given) | -24.38
Cc1noc(C(C)C)c1C(=O)NCCCN1CCC(C)CC1 | 80.48
CCOCC1CN(C(=O)[C@H]2CCCO2)Cc2nnn(CC3CC3)c21 (stereo not given in full) | 0.1287
Cc1nc2cc(F)cc(C(=O)N3CCN(CC(C)O)CC3)c2nc1C (stereo not given) | -10.08
O=c1[nH]c(=O)n(CC(O)c2ccccc2Cl)cc1Cl (stereo not given) | -2.887
CC(=O)N1CCCC1c1nccnc1Nc1ncccn1 (stereo not given) | 114.6
CCc1cnc(N2C[C@@H]3[C@@H](C(=O)NCC(C)C)CCS(=O)(=O)[C@@H]3C2)nc1 | -5.453
CC(C)c1nc(C2CCCN(C(=O)Cc3cccnc3)C2)no1 (stereo not given) | -1.83
Cc1cc(C(=O)N2CCCC(c3nccn3Cc3cscn3)C2)on1 (stereo not given) | -8.995
CC(NC(=O)CCCn1cnc2ccccc2c1=O)c1ncn[nH]1 (stereo not given) | 135.6
NC1(C(=O)N2CCC(c3cc(-c4ccccc4Cl)n[nH]3)CC2)CCC1 | -26.69
CC(=O)N(Cc1ncc(C)o1)C1CCN(CCc2cccs2)C1 (stereo not given) | 95.79
OCC(CO)N1CCC(c2nccnc2Nc2cnccn2)CC1 | 132.8
CS(=O)(=O)N1CCC(c2nnc3ccc(C(=O)N4CCCC4)cn23)C1 (stereo not given) | -3.487
O[C@H]1CC[C@@H](Cc2cc(-c3ccccn3)on2)O[C@@H]1CNCC1CC1 | 8.949
CC(=O)NCC(=O)N1Cc2nccn2CC(CN2CCCC2=O)C1 (stereo not given) | 14.08
COCCCC(=O)NC1(c2cccc(Br)c2)CC1 | -6.052
O=S(=O)(C1CC1)N1CCc2ncnc(-c3ccsc3)c2CC1 | -15.04
Cc1ccc(S(C)(=O)=O)cc1C(=O)NS(=O)(=O)c1ccc(Cl)cc1 | -5.911
CCc1cnc(C)nc1N(C)CCCc1cnn(C)c1 | 93.68
Cc1cc(CNC(=O)C2CCCN2C(=O)OC(C)(C)C)no1 (stereo not given) | -19.91
CCN(Cc1cccc(C)c1)Cn1nc(C)c2c(C)onc2c1=O | 127.1
CCN(CC)S(=O)(=O)NCCc1cc(C)ccc1OC | 2.679
Cc1cc(C2CCCN(CCNS(=O)(=O)c3ccccc3)C2)n[nH]1 (stereo not given) | 94.49
COCCn1cc(C(=O)N2CCCC2c2cc(C)no2)ccc1=O (stereo not given) | -14.99

SMILES | Percent Effect [%]
CC(C)c1cc(C(=O)N2CCCN(CCCc3ccccc3)CC2)[nH]n1 | 0.07047
COc1ccc2[nH]nc(CN3CCC(C(=O)N4CCCCC4)CC3)c2c1 | -39.46
CC(CN1CCCC1)C(=O)N1CCC(c2nccn2CC2CC2)CC1 (stereo not given) | -20.21
Cc1cc(C(=O)Cn2cnnc2[S+](C)[O-])cc(C)c1F (stereo not given) | 2.039
Nc1nc2c(c(N3CCCC(CN4CCCC4=O)C3)n1)CCNCC2 (stereo not given) | -1.007
Cn1cc(CNc2ccc(CCO)cc2)c(-c2ccncc2)n1 | 4.489
CCC(NC(=O)c1cc(CC(C)C)nn1C)c1cc(C)ccn1 (stereo not given) | 6.008
c1cc(NCc2cscn2)cc(OCCN2CCCCC2)c1 | 8.828
CSC(CNS(C)(=O)=O)c1cccc(Cl)c1 (stereo not given) | 9.109
CSc1nccn1-c1cccc(C(=O)NCCC(=O)NC(C)C)c1 | 87.94
CSCC[C@H](N)C(=O)N1CC(Oc2ccccc2C)C1 | -5.947
O=S(=O)(C1CC1)N1CCO[C@H]2[C@H](OCC3CCCC3)CC[C@@H]21 | -8.752
Cc1[nH]c2ccccc2c1-c1ccnc(N[C@@H](CO)C(C)C)n1 | 99.82
COCCN1CCC(NCc2cccc(F)c2)C1 (stereo not given) | 4.631
CN(C)C1CCN(C(=O)c2ccnn2-c2ccc3ccccn23)CC1.O=C(O)C(F)(F)F | 64.37
CC(C)c1nc(O)c2nnn(C[C@H]3CCCN(Cc4cccs4)C3)c2n1 | 127.4
CSCc1cc(F)ccc1CNCc1ccncc1 | 99.15
Cc1ccc(C(=O)N2CCN(c3ccnc4ccsc34)CC2)o1 | 5.784
CCC(CC)C(=O)NC1CCCc2nc(N3CCOCC3)ncc21 (stereo not given) | 97.19
Cc1cc(NC(=O)CCN2CCn3c(nnc3C3CC3)C2)no1 | -0.2298
C[C@H](NC(=O)c1cccc(CCC(C)(C)O)c1)C(N)=O | -11.41
CN(C)C1CCN(C(=O)CCc2cc(Br)cs2)CC1 | 1.097
CNc1cc(C(=O)N2CCCCC2CCn2ccnc2C)ccn1 (stereo not given) | 14.21
CCCC(C)CS(=O)(=O)NCCc1csc(N2CCCC2)n1 (stereo not given) | 5.842
CCn1cc(CNCC(c2ccc(C)s2)N2CCOCC2)cn1 (stereo not given) | 13.07

SMILES | Percent Effect [%]
CC(C)C1=NOC(c2nc(-c3cccc(Cl)c3)no2)C1 (stereo not given) | -9.721
O=C(Cc1ccsc1)N1C[C@@H]2C[C@@H](c3nnc(C4CC4)o3)O[C@@H]2C1 | 1.752
O=C(NC1CC1)[C@@H]1C[C@@H]2CCN(Cc3ccccc3)C[C@@H]2O1.O=C(O)C(F)(F)F | -0.7056
Cc1ccc2c(c1)C(N(C)C)CC21CCN(CCO)CC1.O=C(O)C(F)(F)F.O=C(O)C(F)(F)F (stereo not given) | 1.059
COCCN1CCN(Cc2cccc(OCC(N)=O)c2)CC1C (stereo not given) | -2.971
CC(CNS(=O)(=O)CCCC#N)c1ccsc1 (stereo not given) | -6.761
CN(C)CCN1CCCC12CCN(C(=O)c1ccco1)CC2.O=C(O)C(F)(F)F.O=C(O)C(F)(F)F | 96.22
O=C(NC1CC(=O)N(C2Cc3ccccc3C2)C1)c1ccsc1 (stereo not given) | -4.544
CN(Cc1cc[nH]n1)C(=O)c1cccc(CCC(C)(C)O)c1 | -7.029
O=C(C1CCCO1)N1CCc2onc(-c3ccc(Cl)cc3)c2C1 (stereo not given) | 0.5907
Cc1nn(C)c(C)c1NC(=O)CN1CCCC1c1noc(C2CC2)n1 (stereo not given) | -4.679
O=C(NCCN1CCCC1)c1nc2c(o1)CN(c1ncccn1)C2 | -7.93
CN1CCN(Cc2ccccc2Cl)CC12CCC(=O)N(CC1CC1)CC2 (stereo not given) | 19.23
CNCc1cc(F)ccc1Oc1ccc(Cl)cc1 | 118.2
CCN(Cc1ccoc1)C(=O)c1cc(C)c(C)c(S(N)(=O)=O)c1 | -19.87
Cl.O=C(C1CCC1)N1C[C@@H](c2ccsc2)[C@@H]2CN(C3CCCCC3)CC[C@@H]21 | 144.1
Cc1nnc([C@@]23CCO[C@@H]2CCN(Cc2scnc2C)C3)o1 | 102.2
Cc1cc(C(=O)N2CCc3nnc(N(C)C)cc3C2)c(C)n1C1CC1 | 2.988
CCOc1ccc(-c2ccnc(COc3ccccc3)n2)cc1C(=O)O | -3.347
CCOC(=O)CCNC(=O)c1cccc2ccc(C)nc12 | -7.02
CN(C)c1ccc(C(=O)N2CCN(C(=O)N3CCCCC3)CC2)nn1 | 6.871
O=C(Cn1ccc2ccc(Br)cc21)NC[C@@H]1CCCN2CCCC[C@H]12 | 19.6
Cc1n[nH]c(SCC(=O)NC(c2ccncc2)C(C)C)n1 (stereo not given) | 1.831
O=C1CCc2cc(-c3csc(CCN4CCCC4=O)n3)ccc2N1 | -1.736
O=C(NCC1CCCCO1)c1cc(Cn2cnc3ccccc32)[nH]n1 (stereo not given) | -5.339

SMILES | Percent Effect [%]
Cc1n[nH]c(C2CN(Cc3csc(C4CC4)n3)CCO2)n1 (stereo not given) | -12.76
COc1ccc(F)cc1CN1CCCn2nc(CNS(C)(=O)=O)cc2C1 | 6.854
O=C(C1CC1)N1CCC(C(=O)N2CCC(c3ccc(F)cc3)C2)CC1 (stereo not given) | -1.259
CSc1nccc(N2CCC(NCCN3CCOCC3)CC2)n1 | -2.784
Cn1cc(C(=O)NCc2ccc(N3CCNC(=O)C3)c(F)c2)cn1 | -29.09
O=C([C@@H]1CCCO1)N1CCn2c(Cn3cccn3)cnc2C1 | 2.282
Clc1ccc(OCCc2cc(C3CCN(c4ncccn4)C3)n[nH]2)cc1 (stereo not given) | 119.6
CN1CCC2(CC1)CC(NC(=O)c1csnn1)c1ccccc1O2.O=C(O)C(F)(F)F (stereo not given) | -8.669
Cn1ccc(CN2CCN(CC3CC3)CC2)cc1=O | 107.4
CCCOCCn1ncc(N2CCc3ccccc3C2)cc1=O | -4.867
CCOC(=O)c1nc(CN2CCN(C(C)C(=O)NC3CC3)CC2)cs1 (stereo not given) | -13.36
O=C(c1ccccc1F)N1CCN(c2ccc(-n3cccn3)nn2)CC1 | 5.073
COC(=O)c1ccc(NC(C)c2ccc3c(c2)NC(=O)CO3)nn1 (stereo not given) | 109.1
c1cnnc(N2CCCC(NCc3ccncc3)C2)c1 (stereo not given) | 0.6717
O=C(c1ccco1)N1CCC(n2cc(-c3ccsc3)nn2)CC1 | 0.1659
Cn1ccnc1CN1CCCC1Cn1cccn1 (stereo not given) | 107.8
O=C(CCc1ccc(Br)cc1F)NS(=O)(=O)c1ccc2c(c1)OCCO2 | -3.282
CN(Cc1cn2c(n1)CN(C(=O)C1CCOCC1)CC2)Cc1ccco1 | -9.912
O=C(NCc1csc(Br)c1)Nc1cn[nH]c1 | 91.45
CCc1nc(NC(=O)Cc2csc(-c3nnc[nH]3)n2)sc1C | 3.287
N#Cc1cnc(NCc2ccc(C(=O)NC3CC3)cc2)c(Cl)c1 | -6.229
Cc1cnn(C2CN(Cc3nc(-c4cccnc4)no3)C2)c1 | 94.26
CC(C#N)(NC(=O)COc1ccccc1Br)C1CC1 (stereo not given) | 18.27
Cc1nc(C)n(CC2CCCN(c3ncnc4ccccc34)C2)n1 (stereo not given) | 143.5
CCCc1nnc([C@H]2CCN(Cc3ncc[nH]3)C2)o1 | 2.62
